Results: the supplement of paper PMC8007513
Structures can show the parent of a compound that is named as a salt. ± gives the standard error. The whole screen tested about 1,300 compounds, of which about 130 (10%) showed an effect of 50% or more. Many of the other results were omitted from the sample, so strong results are more common in it than they were.

Tested on: Trichoderma virens ATCC 9645
Test: growth yield (OD600) with compound + IPBC relative to untreated control; higher = less growth inhibition
Settings: compound concentration: 100 uM, IPBC concentration: 200 ng/ml
Outline: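 A biocide at 200 ng ml^−1 was co-applied to some wells, and library compounds were present in all test wells at 100 μM final. The wells held 100 μl of Trichoderma virens ATCC 9645 spores at 15,000 spores ml^−1 in potato dextrose broth, grown at 30 °C in 96-well plates, with OD600 read at 40 h and 72 h. Results are relative growth against the control without either agent, averaged across duplicate screens.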

SMILES	growth yield (40 h) [%]	growth yield (72 h) [%]
NC[C@H]1O[C@H](O[C@H]2[C@H](O[C@@H]3O[C@H](CO)[C@@H](O)[C@H]3O)[C@@H](O)[C@H](N)C[C@@H]2N)[C@H](N)[C@@H](O)[C@@H]1O [Ribostamycin sulfate salt] + CCCCNC(=O)OCC#CI [3-iodo-2-propynyl butylcarbamate (IPBC)]	91.5 ± 6.3	96.1 ± 3.4
CCn1cc(C(=O)O)c(=O)c2cnc(N3CCCC3)nc21 [Piromidic acid] + CCCCNC(=O)OCC#CI [3-iodo-2-propynyl butylcarbamate (IPBC)]	99.9 ± 14	99.5 ± 5.3
c1ccc(C2CN3CCSC3=N2)cc1 (stereo not drawn) [Tetramisole hydrochloride] + CCCCNC(=O)OCC#CI [3-iodo-2-propynyl butylcarbamate (IPBC)]	87.8 ± 9.1	93.1 ± 4.8
Clc1ccc(Cn2c(CN3CCCC3)nc3ccccc32)cc1 [Clemizole hydrochloride] + CCCCNC(=O)OCC#CI [3-iodo-2-propynyl butylcarbamate (IPBC)]	73.5 ± 1.4	98.5 ± 1.4
CC(C)Cc1ccc([C@H](C)C(=O)O)cc1 [S-(+)-ibuprofen] + CCCCNC(=O)OCC#CI [3-iodo-2-propynyl butylcarbamate (IPBC)]	70.68 ± 0.16	96.7 ± 1.7
CCN(CC)CC#CCOC(=O)C(O)(c1ccccc1)C1CCCCC1 (stereo not drawn) [Oxybutynin chloride] + CCCCNC(=O)OCC#CI [3-iodo-2-propynyl butylcarbamate (IPBC)]	74.18 ± 0.16	88.52 ± 0.63
CCn1cc(C(=O)O)c(=O)c2cnc(N3CCNCC3)nc21 [Pipemidic acid] + CCCCNC(=O)OCC#CI [3-iodo-2-propynyl butylcarbamate (IPBC)]	85.1 ± 3.2	90.1 ± 3
C=C[C@H]1CN2CC[C@H]1C[C@@H]2[C@@H](O)c1ccnc2ccc(OC)cc12 [Quinidine hydrochloride monohydrate] + CCCCNC(=O)OCC#CI [3-iodo-2-propynyl butylcarbamate (IPBC)]	77.7 ± 7.5	89.8 ± 6.3
CN(C)C/C=C(/c1ccc(Br)cc1)c1cccnc1 [Zimelidine dihydrochloride monohydrate] + CCCCNC(=O)OCC#CI [3-iodo-2-propynyl butylcarbamate (IPBC)]	77.8 ± 0.95	93.5 ± 2.1
Cc1nc2n(c(=O)c1CCN1CCC(c3noc4cc(F)ccc34)CC1)CCCC2O (stereo not drawn) [Paliperidone] + CCCCNC(=O)OCC#CI [3-iodo-2-propynyl butylcarbamate (IPBC)]	82.28 ± 0.32	90.09 ± 0.32
CC(C)(C)NC[C@H](O)COc1cccc2c1CCCC2=O [(-) -Levobunolol hydrochloride] + CCCCNC(=O)OCC#CI [3-iodo-2-propynyl butylcarbamate (IPBC)]	97.8 ± 16	99.2 ± 11
Cc1cccn2c(=O)c(-c3nnn[nH]3)cnc12 [Pemirolast potassium] + CCCCNC(=O)OCC#CI [3-iodo-2-propynyl butylcarbamate (IPBC)]	72.7 ± 1.9	84.4 ± 2
CCNC(=O)CCC/C=C\C[C@@H]1[C@@H](/C=C/[C@@H](O)CCc2ccccc2)[C@H](O)C[C@@H]1O [Bimatoprost] + CCCCNC(=O)OCC#CI [3-iodo-2-propynyl butylcarbamate (IPBC)]	94.5 ± 5.6	95.4 ± 4.2
Cc1cc(O)c(C(=O)N[C@@H](C(=O)N[C@@H]2C(=O)N3C(C(=O)O)=C(CSc4nnnn4C)CS[C@H]23)c2ccc(O)cc2)cn1 [Cefpiramide] + CCCCNC(=O)OCC#CI [3-iodo-2-propynyl butylcarbamate (IPBC)]	89.4 ± 2.7	90.9 ± 1.4
COc1ccc(CCN2CCC(Nc3nc4ccccc4n3Cc3ccc(F)cc3)CC2)cc1 [Astemizole] + CCCCNC(=O)OCC#CI [3-iodo-2-propynyl butylcarbamate (IPBC)]	5.08	4.3 ± 0.32
CC(C(=O)O)c1ccc2c(c1)[nH]c1ccc(Cl)cc12 (stereo not drawn) [Carprofen] + CCCCNC(=O)OCC#CI [3-iodo-2-propynyl butylcarbamate (IPBC)]	33.2 ± 0.16	68.3 ± 1.1
CC(C)NCC(O)COc1ccc(CCOCC2CC2)cc1 (stereo not drawn) [Betaxolol hydrochloride] + CCCCNC(=O)OCC#CI [3-iodo-2-propynyl butylcarbamate (IPBC)]	90.2 ± 11	99.4 ± 4.2
O=C(c1ccc(F)cc1)C1CCN(CCn2c(=O)[nH]c3ccccc3c2=O)CC1 [Ketanserin tartrate hydrate] + CCCCNC(=O)OCC#CI [3-iodo-2-propynyl butylcarbamate (IPBC)]	98.5 ± 8.3	101 ± 3.2
CCn1cc(C(=O)O)c(=O)c2ccc(C)nc21 [Nalidixic acid sodium salt] + CCCCNC(=O)OCC#CI [3-iodo-2-propynyl butylcarbamate (IPBC)]	49.2 ± 1.6	100 ± 2.1
CN(c1nccc(=O)[nH]1)C1CCN(c2nc3ccccc3n2Cc2ccc(F)cc2)CC1 [Mizolastine] + CCCCNC(=O)OCC#CI [3-iodo-2-propynyl butylcarbamate (IPBC)]	70.2 ± 3.2	88.1 ± 4.8
Nc1c(Br)cc(Br)cc1CN[C@H]1CC[C@H](O)CC1 [Ambroxol hydrochloride] + CCCCNC(=O)OCC#CI [3-iodo-2-propynyl butylcarbamate (IPBC)]	73.2 ± 2.1	88.9 ± 2.5
COc1ccc(C(CN(C)C)C2(O)CCCCC2)cc1 (stereo not drawn) [Venlafaxine] + CCCCNC(=O)OCC#CI [3-iodo-2-propynyl butylcarbamate (IPBC)]	85.6 ± 4.3	89 ± 3
CC(C(=O)O)c1ccc(C(=O)c2cccs2)cc1 (stereo not drawn) [Suprofen] + CCCCNC(=O)OCC#CI [3-iodo-2-propynyl butylcarbamate (IPBC)]	86.6 ± 14	89.1 ± 8.6
CCOC(=O)OC(C)OC(=O)[C@@H]1N2C(=O)[C@@H](NC(=O)[C@H](N)c3ccccc3)[C@H]2SC1(C)C (stereo partly drawn) [Bacampicillin hydrochloride] + CCCCNC(=O)OCC#CI [3-iodo-2-propynyl butylcarbamate (IPBC)]	89.1 ± 7.5	92.3 ± 3.8
